The source of these data is PubChem BioAssay (EPA / NIEHS).

Calls of active or inactive are those of the source. Rule for the calls: active = hit-call score of the fitted dose curve at least 0.9, where 1 is the maximum; inactive = score below 0.9.

Holding throughout (settings): mRNA level, 48 h; actives raise or lower the signal
Read-out in assay [1]: cysteine-aspartic acid protease (CASP8), CASP8 (gene 841)
Nature of the assay: LTEA_HepaRG_CASP8: Life Technologies and Expression Analysis (LTEA) Assay for cysteine-aspartic acid protease (CASP8) using HepaRG (AID 2283480). An outline of the steps: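 Concentration-response in duplicate up to 100 uM (half-log steps, 0.5% DMSO) on differentiated HepaRG cultures for 48 h. Expression change of CASP8 mRNA is determined by TaqMan qRT-PCR with housekeeping-gene normalization.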

Read-out in assay [2]: Cytochrome P450 (CYP2B6), CYP2B6 (gene 1555)
Nature of the assay: LTEA_HepaRG_CYP2B6: Life Technologies and Expression Analysis (LTEA) Assay for Cytochrome P450 (CYP2B6) using HepaRG (AID 2283481). In a few lines: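 Using 48 h treatment of HepaRG cells in serum-free induction medium, concentrations spanned half-log steps from 100 uM in 0.5% DMSO vehicle. CYP2B6 mRNA induction or loss is scored by qRT-PCR against DMSO.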

Read-out in assay [3]: Cytochrome P450 2C19 (Homo sapiens) (UniProt P33261)
Nature of the assay: LTEA_HepaRG_CYP2C19: Life Technologies and Expression Analysis (LTEA) Assay for CYP2C19 using HepaRG (AID 2283482). An outline of the steps:
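Human HepaRG liver cells received test chemicals for 48 h (highest 100 uM, half-log dilutions in 0.5% DMSO). CYP2C19 mRNA induction or loss is read by multiplexed qRT-PCR and fitted in both directions versus vehicle.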

Read-out in the next assay: CYP2C8 (gene 1558)
Nature of the assay: LTEA_HepaRG_CYP2C8: Life Technologies and Expression Analysis (LTEA) Assay for CYP2C8 using HepaRG (AID 2283483). In a few lines:
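This is a transcriptional endpoint in HepaRG cultures: 48 h exposure, highest concentration 100 uM. CYP2C8 mRNA is quantified by TaqMan qRT-PCR.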

Read-out in the next assay: CYP2C9 (gene 1559)
The experiment in a line: LTEA_HepaRG_CYP2C9: Life Technologies and Expression Analysis (LTEA) Assay for CYP2C9 using HepaRG (AID 2283484). An outline of the steps:
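Eight-point concentration-response (highest 100 uM, half-log dilutions) in HepaRG cells for 48 h; CYP2C9 expression by qRT-PCR normalized to ACTB, GAPDH, POLR2A. Bidirectional fit, DMSO baseline.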

Read-out in a further assay: CYP2E1 (gene 1571)
The experiment in a line: LTEA_HepaRG_CYP2E1: Life Technologies and Expression Analysis (LTEA) Assay for CYP2E1 using HepaRG (AID 2283485). In a few lines:
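Readout is qRT-PCR of CYP2E1 mRNA, normalized to three housekeeping genes and fitted bidirectionally against 0.5% DMSO. HepaRG cells were dosed 48 h at eight concentrations, highest 100 uM with half-log dilutions.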

Read-out in another assay: CYP4A11 (gene 1579)
The experiment in a line: LTEA_HepaRG_CYP4A11: Life Technologies and Expression Analysis (LTEA) Assay for CYP4A11 using HepaRG (AID 2283486). An outline of the steps:
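Readout is CYP4A11 mRNA induction or suppression (qRT-PCR, ACTB/GAPDH/POLR2A normalization) in human HepaRG cells after 48 h chemical treatment, concentrations to 100 uM in 0.5% DMSO, fitted bidirectionally against vehicle.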

Read-out in assay [4]: Cytochrome P450 3A4 (Homo sapiens) (UniProt P08684)
Nature of the assay: LTEA_HepaRG_CYP3A4: Life Technologies and Expression Analysis (LTEA) Assay for CYP3A4 using HepaRG (AID 2283487). An outline of the steps: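 In a human hepatic line (HepaRG), duplicate wells were treated 48 h with up to 100 uM chemical in half-log dilutions. Endpoint: CYP3A4 mRNA induction or loss relative to 0.5% DMSO vehicle, by qRT-PCR.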

Read-out in assay [5]: DNA damage-inducible transcript 3 (DDIT3), DDIT3 (gene 1649)
Nature of the assay: LTEA_HepaRG_DDIT3: Life Technologies and Expression Analysis (LTEA) Assay for DNA damage-inducible transcript 3 (DDIT3) using HepaRG (AID 2283488). An outline of the steps: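 Cells are human HepaRG liver cells treated for 48 h with eight half-log concentrations up to 100 uM in 0.5% DMSO. Transcript levels come from qRT-PCR normalized to three housekeeping genes, with activity fitted in both directions relative to vehicle.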

Read-out in assay [6]: Pro-epidermal growth factor (Homo sapiens) (UniProt P01133)
The experiment in a line: LTEA_HepaRG_EGF: Life Technologies and Expression Analysis (LTEA) Assay for Epidermal growth factor (EGF) using HepaRG (AID 2283489). In a few lines:
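EGF expression changes in human HepaRG cells are scored by bidirectional fitting relative to 0.5% DMSO controls. Chemicals are tested at eight half-log concentrations up to 100 uM for 48 h in serum-free induction medium.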

Read-out in assay [7]: Early growth response protein 1 (EGR1) transcription factor, EGR1 (gene 1958)
Nature of the assay: LTEA_HepaRG_EGR1: Life Technologies and Expression Analysis (LTEA) Assay for Early growth response protein 1 (EGR1) transcription factor using HepaRG (AID 2283490). In a few lines:
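EGR1 expression change in human HepaRG after 48 h chemical exposure, assessed by housekeeping-normalized qRT-PCR; concentration-response up to 100 uM, fitted in both directions against DMSO controls.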

Read-out in assay [8]: Ezrin (EZR), EZR (gene 7430)
Nature of the assay: LTEA_HepaRG_EZR: Life Technologies and Expression Analysis (LTEA) Assay for Ezrin (EZR) using HepaRG (AID 2283491). In a few lines: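 Gain or loss of EZR mRNA is scored relative to 0.5% DMSO in human HepaRG cultures treated 48 h with test chemicals in duplicate, eight half-log concentrations from 100 uM.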

Read-out in assay [9]: Cytochrome P450 3A7 (Homo sapiens) (UniProt P24462)
Nature of the assay: LTEA_HepaRG_CYP3A7: Life Technologies and Expression Analysis (LTEA) Assay for CYP3A7 using HepaRG (AID 2283492). An outline of the steps: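 Cells were thawed, plated, cultured 48 h, then treated for a further 48 h with chemicals (eight-point half-log series from 100 uM, 0.5% DMSO). RNA was isolated and CYP3A7 expression quantified by qRT-PCR normalised to ACTB, GAPDH and POLR2A.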

Read-out in a further assay: CYP3A5 (gene 1577)
Nature of the assay: LTEA_HepaRG_CYP3A5: Life Technologies and Expression Analysis (LTEA) Assay for CYP3A5 using HepaRG (AID 2283493). In a few lines: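 Human HepaRG hepatic cells receive 48 h chemical treatment at eight concentrations (half-log steps from 100 uM) in 0.5% DMSO. Expression of CYP3A5 is quantified by Fluidigm qRT-PCR and normalized to three reference genes.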

Read-out in assay [10]: Fatty Acid-Binding Protein 1 (FABP1), FABP1 (gene 2168)
The experiment in a line: LTEA_HepaRG_FABP1: Life Technologies and Expression Analysis (LTEA) Assay for Fatty Acid-Binding Protein 1 (FABP1) using HepaRG (AID 2283494). An outline of the steps:
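Values reflect bidirectional concentration-response fitting of FABP1 mRNA change against 0.5% DMSO controls. Human HepaRG cultures received eight half-log doses (top 100 uM) for 48 h; expression quantified by TaqMan qRT-PCR with housekeeping-gene normalization.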

Read-out in assay [11]: Cytochrome P450 7A1 (Homo sapiens) (UniProt P22680)
Nature of the assay: LTEA_HepaRG_CYP7A1: Life Technologies and Expression Analysis (LTEA) Assay for Cytochrome P450 7A1 (CYP7A1) using HepaRG (AID 2283496). In a few lines: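 HepaRG, 48 h exposure, 8-pt half-log series from 100 uM, 0.5% DMSO vehicle, duplicates. Readout: TaqMan qRT-PCR mRNA vs three housekeeping genes; bidirectional curve fit against DMSO baseline.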

Read-out in assay [12]: Glutathione S-Transferase (GSTA2), GSTA2 (gene 2939)
Nature of the assay: LTEA_HepaRG_GSTA2: Life Technologies and Expression Analysis (LTEA) Assay for Glutathione S-Transferase (GSTA2) using HepaRG (AID 2283497). In a few lines: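 Oxidative-stress marker GSTA2 is quantified by TaqMan qRT-PCR in HepaRG cultures treated 48 h across an eight-point range to 100 uM. Expression is normalized to endogenous controls and compared with 0.5% DMSO vehicle.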

Read-out in assay [13]: Glutamate-cysteine ligase catalytic (GCLC), GCLC (gene 2729)
The experiment in a line: LTEA_HepaRG_GCLC: Life Technologies and Expression Analysis (LTEA) Assay for Glutamate-cysteine ligase catalytic (GCLC) using HepaRG (AID 2283498). An outline of the steps: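 Oxidative-stress marker GCLC is measured as mRNA change in human HepaRG liver cells after 48 h chemical treatment in 0.5% DMSO, eight concentrations from 100 uM. Activity is fitted bidirectionally against vehicle.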

Read-out in assay [14]: growth arrest and DNA damage 45 (GADD45G), GADD45G (gene 10912)
The experiment in a line: LTEA_HepaRG_GADD45G: Life Technologies and Expression Analysis (LTEA) Assay for growth arrest and DNA damage 45 (GADD45G) using HepaRG (AID 2283499). An outline of the steps:
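Human hepatic HepaRG line treated 48 h with chemicals (eight concentrations, half-log steps from 100 uM); transcript induction or repression of GADD45G scored by qRT-PCR versus DMSO vehicle.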

Read-out in assay [15]: Glutathione S-transferase M3 (GSTM3), GSTM3 (gene 2947)
Nature of the assay: LTEA_HepaRG_GSTM3: Life Technologies and Expression Analysis (LTEA) Assay for Glutathione S-transferase M3 (GSTM3) using HepaRG (AID 2283501). An outline of the steps: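 Changes in GSTM3 expression, an oxidative-stress marker, were scored by bidirectional curve fitting against 0.5% DMSO vehicle. Human HepaRG cultures received chemicals for 48 h in duplicate, highest concentration 100 uM with half-log dilutions.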

Cytochrome P450 3A4 (Homo sapiens), sequence (P08684 whole entry, looked up): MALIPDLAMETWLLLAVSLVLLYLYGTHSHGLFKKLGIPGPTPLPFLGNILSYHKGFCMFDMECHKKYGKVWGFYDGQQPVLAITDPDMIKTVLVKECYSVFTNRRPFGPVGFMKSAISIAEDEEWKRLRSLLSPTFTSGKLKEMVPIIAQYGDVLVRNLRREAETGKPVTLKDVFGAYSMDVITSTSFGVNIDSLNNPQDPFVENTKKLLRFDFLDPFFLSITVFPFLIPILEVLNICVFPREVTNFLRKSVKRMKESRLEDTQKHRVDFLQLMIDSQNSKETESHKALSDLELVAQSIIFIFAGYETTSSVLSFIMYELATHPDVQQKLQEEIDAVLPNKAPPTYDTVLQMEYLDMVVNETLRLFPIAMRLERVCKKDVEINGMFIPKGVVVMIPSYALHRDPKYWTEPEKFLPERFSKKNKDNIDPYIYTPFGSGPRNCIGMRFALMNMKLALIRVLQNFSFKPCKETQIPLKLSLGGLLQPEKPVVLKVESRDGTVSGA
Cytochrome P450 2C19 (Homo sapiens), sequence (P33261 whole entry, looked up): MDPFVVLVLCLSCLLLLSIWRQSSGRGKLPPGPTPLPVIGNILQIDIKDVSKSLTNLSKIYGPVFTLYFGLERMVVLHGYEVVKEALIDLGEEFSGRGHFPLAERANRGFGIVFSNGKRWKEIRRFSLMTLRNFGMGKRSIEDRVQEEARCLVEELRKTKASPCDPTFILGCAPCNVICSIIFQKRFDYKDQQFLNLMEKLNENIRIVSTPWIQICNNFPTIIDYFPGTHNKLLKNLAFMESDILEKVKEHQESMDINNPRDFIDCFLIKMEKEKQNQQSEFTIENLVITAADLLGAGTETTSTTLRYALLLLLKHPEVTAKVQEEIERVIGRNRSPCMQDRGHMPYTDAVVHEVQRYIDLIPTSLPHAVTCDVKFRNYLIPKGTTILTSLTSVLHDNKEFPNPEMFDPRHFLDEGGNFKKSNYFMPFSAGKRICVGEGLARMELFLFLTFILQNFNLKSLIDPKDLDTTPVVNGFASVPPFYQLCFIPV
Cytochrome P450 3A7 (Homo sapiens), sequence (P24462 whole entry, looked up): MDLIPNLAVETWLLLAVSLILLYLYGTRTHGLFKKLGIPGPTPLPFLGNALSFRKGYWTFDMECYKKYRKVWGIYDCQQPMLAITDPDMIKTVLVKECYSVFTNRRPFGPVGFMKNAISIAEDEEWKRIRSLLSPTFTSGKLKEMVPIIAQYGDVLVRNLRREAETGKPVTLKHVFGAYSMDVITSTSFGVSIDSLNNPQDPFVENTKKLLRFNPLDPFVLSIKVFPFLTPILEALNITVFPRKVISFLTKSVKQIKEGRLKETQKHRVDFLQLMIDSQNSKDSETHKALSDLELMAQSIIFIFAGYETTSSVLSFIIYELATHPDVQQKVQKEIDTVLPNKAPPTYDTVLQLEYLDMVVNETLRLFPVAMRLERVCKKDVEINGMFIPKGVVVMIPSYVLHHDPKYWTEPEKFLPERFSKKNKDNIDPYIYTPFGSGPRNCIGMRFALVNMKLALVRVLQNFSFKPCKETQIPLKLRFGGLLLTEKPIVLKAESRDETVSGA

In the case of `NC(=O)O`, the compound was classed as inactive (in assay [1]; in [2]; in [3]; with CYP2C8 (gene 1558); with CYP2C9 (gene 1559); in the assay with CYP2E1 (gene 1571)). Moreover, the call (with CYP4A11 (gene 1579); in assay [4]; in assay [5]; in assay [6]; in assay [7]; in assay [8]) was inactive. Besides, the compound was called inactive (in assay [9]; with CYP3A5 (gene 1577); in assay [10]; in [11]; in assay [12]; in assay [13]). Further, the compound was called inactive in assay [14] and in assay [15].
Consider `CC(C)(C)CC(C)(C)c1ccc(O)cc1`, for which the compound was classed as inactive (in [1]; in [3]; with CYP2C8 (gene 1558); with CYP2C9 (gene 1559); in [4]; in assay [5]). Besides, the compound was called inactive (in assay [6]; in [7]; in assay [8]; in assay [9]; in the assay with CYP3A5 (gene 1577); in [10]). The compound was classed as inactive in assay [11], in [12], in assay [13], in [14] and in assay [15]. The results for the AC50 (in assay [2]; with CYP2E1 (gene 1571); with CYP4A11 (gene 1579)) were 3.33 µM (active), 26.5 µM (active) and 72.3 µM (active), respectively.
As to `O=C(O)C(F)(F)C(F)(F)C(F)(F)C(F)(F)C(F)(F)C(F)(F)C(F)(F)C(F)(F)C(F)(F)C(F)(F)F`, the compound was called inactive (in assay [1]; in assay [3]; in the assay with CYP2C8 (gene 1558); in assay [4]; in assay [5]; in [6]). Also, the outcome in assay [7], in [8], in assay [9], in assay [10], in assay [13] and in [14] was inactive. The compound was called inactive in assay [15]. Besides, the AC50 in assay [2] is 47.8 µM (active); with CYP2C9 (gene 1559) it was 47.8 µM (active); with CYP2E1 (gene 1571), 57 µM (active); with CYP4A11 (gene 1579), 21.5 µM (active); with CYP3A5 (gene 1577), 21.4 µM (active); in assay [11], 46.5 µM (active). In addition, the half-maximal activity concentration (AC50) in assay [12] was 47.8 µM (active).
`Cn1sc(Cl)cc1=O`: the call (in assay [1]; in assay [2]; in assay [3]; with CYP2C8 (gene 1558); with CYP2C9 (gene 1559); in the assay with CYP2E1 (gene 1571)) was inactive. In addition, the compound was called inactive (with CYP4A11 (gene 1579); in [4]; in assay [5]; in assay [6]; in assay [7]; in [8]). In addition, the call (in [9]; in the assay with CYP3A5 (gene 1577); in [10]; in assay [11]; in assay [12]; in assay [13]) was inactive. Besides, the compound was classed as inactive in [14] and in [15].
